nsP2pro inh – inhibitors of chikungunya virus nsP2 protease | FRET peptide cleavage, nsP2pro, fluorescence 1 h | Potency, µM (doses to about 24.9 µM), for the others: at the top dose activity change, negative = inhibition, hits mostly inhibitors | 1.1% of 31,000 active; also: nearly all actives have a fitted effect of over 60% in size
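Enzyme 150 nM, substrate 2.5 uM (both final); Tris-HCl 10 mM pH 8.0 + 0.01% Tween 20; cpd up to 25 uM, 7 pts; 15 min preinc., 1 h RT; fluorescence ex 525/em 598.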
nsP2 cell sec – secondary cell-based test for CHIKV nsP2 protease inhibitors; shares compounds with nsP2pro inh; Potency, µM (titrated, usually from 51.1 µM), inactives show at the top dose activity change, negative = inhibition, hits mostly inhibitors; cell-based CHIKV nsP2 protease reporter assay; 10% of 450 active; AID 1964100; also: nearly all actives have a fitted effect of over 70% in size
CHIKV NSP2 FL – selectivity test for CHIKV nsP2 protease inhibitors: full-length NSP2 | 39% of 410 active | Potency, µM (top dose mostly 50.7 µM), without a hit: at the highest dose activity change, negative = inhibition, hits mostly inhibitors | Full-length CHIKV NSP2 protease enzymatic counterscreen | shares compounds with nsP2pro inh; also: nearly all actives have a fitted effect of over 65% in size
Furin counterscr – human furin inhibition, counterscreen for nsP2pro inhibitors; shares compounds with nsP2pro inh; Recombinant human furin enzymatic counterscreen, fluorogenic substrate; Potency, µM (series often up to 50.6 µM), for inactives: top-dose activity change, negative = inhibition, most hits filed as inhibitors; 6% of 410 active; AID 1964102
nsP2 NS23 pep – blocks CHIKV nsP2 protease cleavage of endogenous NS2/3 peptide; shares compounds with nsP2pro inh; 34% of 410 active; AID 1964103; Purified CHIKV nsP2 protease, endogenous NS2/3 peptide cleavage; Potency, µM (top dose mostly 51 µM), for the others: top-dose activity change, negative = inhibition, usual class: inhibitors; also: nearly all actives have a fitted effect of over 55% in size
Papain counter – papain protease inhibition, counterscreen for nsP2pro inhibitors; shares compounds with nsP2pro inh; purified papain protease activity, enzymatic inhibition; Potency, µM (series often up to 51 µM), inactives show at the highest dose activity change, negative = inhibition, hits mostly inhibitors; 5% of 410 active; AID 1964104
Target sequence (P00784 whole entry, looked up): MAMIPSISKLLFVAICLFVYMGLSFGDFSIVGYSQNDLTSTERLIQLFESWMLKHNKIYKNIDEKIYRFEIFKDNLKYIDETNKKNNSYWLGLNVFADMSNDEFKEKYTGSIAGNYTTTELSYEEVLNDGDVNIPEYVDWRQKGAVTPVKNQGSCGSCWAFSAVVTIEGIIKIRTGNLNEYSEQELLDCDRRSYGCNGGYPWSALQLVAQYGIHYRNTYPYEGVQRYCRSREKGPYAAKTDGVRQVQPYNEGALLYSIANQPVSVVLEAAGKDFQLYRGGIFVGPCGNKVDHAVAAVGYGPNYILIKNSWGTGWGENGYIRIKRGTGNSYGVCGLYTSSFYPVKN
nsP2pro conf qHTS – confirmation of CHIKV nsP2 protease inhibitors; shares compounds with nsP2pro inh; Potency, µM (highest dose often 25.5 µM), inactives show at the highest dose activity change, negative = inhibition, usual class: inhibitors; CHIKV nsP2 protease enzymatic activity, qHTS; AID 1964105; 43% of 410 active; also: nearly all actives have a fitted effect of over 75% in size
HCV NS3 counter – inhibits HCV NS3/4A protease in an nsP2pro selectivity counterscreen; shares compounds with nsP2pro inh; HCV NS3/4A protease biochemical counterscreen; Potency, µM (series often up to 50.9 µM), hits mostly inhibitors; 20% of 410 active; AID 1964106; also: nearly all actives have a fitted effect of over 55% in size
* = called active by the depositor; i = inactive; ? = inconclusive; ! = not active in a repeat; [ ] = remark or other dose. The entries come from a sample that favours hits as a whole. Calls follow the shape of the full dose curve. % is scaled to controls: 0 for no effect and ±100 for the full control effect; potency is read from the fitted curve at half-maximal effect.

SMILES	nsP2pro inh	others
Cc1cc(NC(=O)Nc2nnc(-c3cccnc3)s2)ccc1Cl	2%
Cc1cccc(N2CCN(C(=O)c3ccc(NC(=O)c4nsc5ccccc45)cc3)CC2C)c1 (stereo unspecified)	3%
O=C(CCn1cccn1)NC1CC(=O)N(Cc2cccc3ccccc23)C1 (stereo unspecified)	-1%
CC(=O)c1cc2cccc(OCC(O)CNC(C)C)c2o1 (stereo unspecified)	-4%
CCCC1c2nccn2CCCN1C(=O)c1cc(C)no1 (stereo unspecified)	-3%
c1ccc(C2(c3ccccc3)CCCN(Cc3cscn3)C2)cc1	1%
Cc1cn2c(=O)cc(CN3CC[C@@](C)(O)[C@@H](O)C3)nc2s1	-11%
Cc1cccc2c(C(=O)O)cc(Cl)nc12	-2%
CC(C)c1nccn1CCCNC(=O)c1ccc(-c2cccnc2)nc1	i
COCCn1c(C)cnc1CCNS(=O)(=O)c1cc(OC)ccc1OC	1%
CC(=O)Nc1sc2c(c1-c1cnn(C(C)=O)c1)CCNC2	-25%
CC(=O)Nc1ccc(NC(=O)c2nc(S(=O)(=O)Cc3ccc(F)cc3)ncc2Cl)cc1	?	nsP2 cell sec=2.3µM*;CHIKV NSP2 FL=?;Furin counterscr=2%;nsP2 NS23 pep=4.6µM*;Papain counter=-7%;nsP2pro conf qHTS=5µM*;HCV NS3 counter=i
Cc1ccc(CNc2ccccc2C(=O)Nc2nc(-c3ccccc3)cs2)cc1	-10%
COc1ccc(Br)c(C(=O)Nc2cc3c(cc2N2CCCC2)n(C)c(=O)c(=O)n3C)c1	-33%
N[C@@H](CC(=O)Nc1ccc(Oc2cc(F)c(F)cc2Br)cc1)C(=O)O	5%
CC(C)/C=C1\NC(=O)C(C(C)C)n2c1nc1c(c2=O)C=CC=CO1 (stereo unspecified)	-22%
CC(=O)Nc1ccc2c(c1)S(=O)(=O)N=C(CC(C)C)N2CC(C)C	2%
Cc1ccc(NS(=O)(=O)c2ccc3c(c2)CC(=O)N3C)cc1C	-4%
c1c(C2CC2)nnn1C1CNC1	8.9µM*	nsP2 cell sec=15%;CHIKV NSP2 FL=-18%;Furin counterscr=-25%;nsP2 NS23 pep=?;Papain counter=-1%;nsP2pro conf qHTS=?;HCV NS3 counter=?
O=C(NCc1cccs1)c1cc2nc(-c3ccco3)cc(C(F)(F)Cl)n2n1	5.6µM*	nsP2 cell sec=14%;CHIKV NSP2 FL=-3%;Furin counterscr=-16%;nsP2 NS23 pep=-19%;Papain counter=-2%;nsP2pro conf qHTS=-16%;HCV NS3 counter=i
CC1=C(O)C(=O)C=C2C1=CC=C1[C@@]2(C)CC[C@@]2(C)[C@@H]3C[C@](C)(C(=O)O)CC[C@]3(C)CC[C@]12C	4.4µM*!	nsP2 cell sec=?;CHIKV NSP2 FL=16µM*;Furin counterscr=?;nsP2 NS23 pep=4.6µM*;Papain counter=?;nsP2pro conf qHTS=1.8µM*;HCV NS3 counter=21µM*
CC(C)(C)n1nc(Cc2cccc([N+](=O)[O-])c2)c2c(N)ncnc21	i
CCC(C)/C=C(C)/C=C/C1=CC2=C(Cl)C(=O)C(C)(OC(C)=O)C(=O)C2=CN1CCCCC(N)C(=O)O (stereo unspecified)	-21%[10 µM]
CC1C2=CC(=O)OC2(O)CC2C1C(OC(=O)c1ccccc1)C(OC(=O)c1ccccc1)C1(O)C2(C)CCC(O)C1(C)C(=O)O (stereo unspecified)	2.3µM*	nsP2 cell sec=-3%[17.6 µM];CHIKV NSP2 FL=-3%[17.3 µM];Furin counterscr=11%[17.3 µM];nsP2 NS23 pep=3%[17.2 µM];Papain counter=-5%[17.2 µM];nsP2pro conf qHTS=-11%[8.62 µM];HCV NS3 counter=i
O=C(N1CCC(Cc2nc(C3CC3)n[nH]2)CC1)C1(c2ccccc2)CC1	-13%
SMILES	nsP2pro inh	others
O=C(c1ccc2ncccc2c1)N1CC(n2ccnc2)C1	i
COc1ccc2cc1Nc1ccc(cc1)C[C@H](NCc1ccc(C)o1)C(=O)N(C)[C@H](C(=O)NCCC(C)C)C2	-23%
FC(F)(F)c1ccccc1-c1nc(NCC#Cc2cccnc2)c2ccccc2n1	-2%
CCC(C)/C=C(C)/C=C/C1=CC2=C(Cl)C(=O)C(C)(OC(C)=O)C(=O)C2=CN1C(CCCN=C(N)N)C(=O)O (stereo unspecified)	-24%[10 µM]
Cc1cccc(N2CCN(S(=O)(=O)c3cc(C(=O)Nc4ccc(Oc5ccccc5)cc4)ccc3F)CC2C)c1 (stereo unspecified)	-13%
CN(C)CCc1c[nH]c2ccc(CS(=O)(=O)N3CCCC3)cc12	-12%
COc1cc(NS(=O)(=O)c2ccc(C)cc2)c(C(=O)Nc2nc(-c3ccccc3)cs2)cc1OC	i
Cc1cc(NS(=O)(=O)c2ccc(NC(=O)Cc3ccc(Cl)c(C(F)(F)F)c3)cc2)no1	i
COc1ccc(C(C(=O)O)N2CCN(Cc3csc(C)n3)CC2)cc1C (stereo unspecified)	i
O=C(Cc1ccccc1)NCc1ccnc2[nH]ccc12	-1%[39.2 µM]
Cc1ccc(CN(C)c2nc(-c3ccccc3C(F)(F)F)nc3ccccc23)cc1	0%
COc1ccc(C2Nc3ccccc3C(=O)N2CCCN(C)C)cc1COc1ccc(NC(C)=O)cc1 (stereo unspecified)	-25%
O=S(=O)(NC[C@H]1O[C@@H](CO)[C@@H](O)[C@H]1N1CCN(c2ccc(F)cc2)CC1)c1ccc(F)cc1	-19%
CCNC1(C(N)=O)CN(c2nc(C)nc3c(-c4ccc(Cl)cc4)c(-c4ccccc4Cl)nn23)C1	-8%
CN(C)C(=O)N1CCN(c2ccc(Cl)nn2)C(=O)C1	-20%[39.2 µM]
